# Screening results: PubChem BioAssay, National Center for Advancing Translational Sciences (NCATS)
# An excerpt weighted towards active compounds, which were near 0.55% of everything screened.
# ASM inhibitor – Inhibitors of Secretory Acid Sphingomyelinase (S-ASM): qHTS; Sphingomyelin phosphodiesterase (Homo sapiens), P17405; placental ASM, HMU-PC fluorogenic substrate, 60 min; Potency, µM (highest dose often 57.5 µM), without a hit: top-dose activity change, negative = inhibition, hits mostly inhibitors; 0.006% of 340,000 active; AID 504937, 2011
#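 HMU-PC0 cleavage (9 uM final) by human placental ASM, 60 min at 37 °C following 10 min compound exposure at RT; stopped at pH 10, fluorescence Ex 386/Em 447 nm.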
# KAT2A inh – qHTS Assay for Inhibitors of GCN5L2; Histone acetyltransferase KAT2A (Homo sapiens), Q92830; GCN5L2 HAT assay, ThioGlo1 CoA-SH fluorescence; Potency, µM (series often up to 58.9 µM), without a hit: at the highest dose activity change, negative = inhibition, hits mostly inhibitors; 0.21% of 390,000 active; AID 504327, 2011; also: % is scaled to controls: 0 for no effect and ±100 for the full control effect
#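 Free CoA generated was detected with ThioGlo1 (50uM) fluorescence at Ex340nm/Em540nm, read immediately and after 20 min at room temperature. Enzyme, 20 nM in HEPES pH 7.5 buffer, saw compounds 15 min before adding 75uM H3(1-25) peptide and 70uM acetyl-CoA.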
# p53 reactivator – qHTS assay for re-activators of p53 using a Luc reporter. H1299 p53-A138V BP100-luciferase reporter, luminescence, 24 h. Potency, µM (series often up to 92.2 µM), without a hit: at the highest dose activity change, positive = activation, hits mostly activators. AID 504706, 2011. 0.063% of 320,000 active; also: % of control where 0% means no effect; nearly all actives have a fitted effect of over 45% in size
#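 H1299 (p53-null), stable ts p53-A138V + BP100-Luc; 1000 cells/well, Opti-MEM/10% FBS; cpd 4 pt, 1:5; 24 h, 37 deg C, 5% CO2; detection reagent 10 min RT; luminescence.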
# ERG Ets-DNA blk – qHTS for Small Molecule Inhibitors of the ERG Ets/DNA interaction; Transcriptional regulator ERG (Homo sapiens), P11308; fluorescence polarization, His-ERG Ets domain / labelled DNA; Potency, µM (titrated, usually from 76.9 µM), inactives show at the highest dose FP activity, negative = inhibition, hits mostly inhibitors; 0.028% of 370,000 active; AID 624246, 2012; active = well fitted inhibition curve with a large enough effect in the polarisation, with a control signal flat; inconclusive = small, poorly fitted or top-dose-only effect, or effect the other way, or a change in a side signal; inactive = no such curve, though single readings can be large or run the other way; the % refers to the polarisation;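 also: polarization taken with two DNA probes labelled with fluorescein and Texas red; % of control where 0% means no effect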
# Target sequence (P11308 whole entry, looked up, the tested form may be a part): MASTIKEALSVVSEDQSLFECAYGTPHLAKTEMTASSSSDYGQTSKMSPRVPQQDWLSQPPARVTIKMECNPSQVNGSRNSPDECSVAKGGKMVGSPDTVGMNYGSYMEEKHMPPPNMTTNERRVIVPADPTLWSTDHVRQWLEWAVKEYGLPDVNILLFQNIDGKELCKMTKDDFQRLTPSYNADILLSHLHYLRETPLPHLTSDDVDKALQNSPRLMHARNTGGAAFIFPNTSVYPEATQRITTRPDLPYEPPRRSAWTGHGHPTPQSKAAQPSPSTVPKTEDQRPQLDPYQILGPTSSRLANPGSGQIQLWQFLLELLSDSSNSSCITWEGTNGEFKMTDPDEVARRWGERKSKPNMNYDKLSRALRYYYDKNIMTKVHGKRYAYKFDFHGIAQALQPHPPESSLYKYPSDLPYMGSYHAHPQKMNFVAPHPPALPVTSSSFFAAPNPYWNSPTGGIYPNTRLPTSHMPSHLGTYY
#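 His-tagged ERG Ets domain (1 uM in the protein solution; 300mM KCl, 50mM Tris-HCl, 1mM EDTA, 1mM DTT, pH 7.5) received compound, then a probe mix of 5 nM fluorescein-DNA and 100nM Texas-615-DNA. Fluorescence polarization was read for both dyes.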
# Tb PFK block – qHTS Assay to Find Inhibitors of T. brucei phosphofructokinase; T. brucei PFK, ADP-Glo luminescence; Potency, µM (titrated, usually from 57.5 µM), for inactives: at the highest dose activity, negative = inhibition, most hits filed as inhibitors; 0.17% of 330,000 active; AID 485367, 2010;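 also: 0% = uninhibited 1x PFK enzyme wells and -100% = no-enzyme wells; nearly all actives have a fitted effect of over 60% in size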
#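 ADP-Glo luminescence quantified ADP after 45 min at room temperature, with 1.25 nM T. brucei PFK, 0.1 mM ATP and 0.5 mM fructose-6-phosphate in pH 8.0 TEA buffer. qHTS titrations up to 57 µM; curves classified by quality.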
# A-T KAP1 phos – qHTS Assay for Identifying a Potential Treatment of Ataxia-Telangiectasia | Potency, µM (titrated, usually from 57.5 µM), without a hit: at the highest dose activation, usual class: activators | AID 485349, 2010 | 0.19% of 320,000 active | F2112 A-T fibroblasts, KAP-1 phosphorylation AlphaLISA; neocarzinostatin DNA damage 30 min before lysis; also: % of control where 0% means no effect; nearly all actives have a fitted effect of over 45% in size
#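 ATM-like activity read as KAP-1 phosphorylation via AlphaLISA donor/acceptor antibody pairs after lysis and 6 hr at 25C. Cells were ATM-null patient fibroblasts (F2112, hTERT), dosed 60 min, then exposed to the DSB inducer NCS for 30 min.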
# Active calls of the source: *; i = inactive; ? = inconclusive; / = not tested or not shown; ! = not active in a repeat. Unless noted, calls follow the shape of the dose curve; as a rule, active = well fitted curve in the direction sought with a large enough effect; inconclusive = small, poorly fitted or top-dose-only effect, or another doubt; inactive = no such curve, though single readings can be large; an effect the other way counts as inactive or inconclusive. Potency is read from the fitted curve at half-maximal effect.
SMILES,ASM inhibitor,KAT2A inh,p53 reactivator,ERG Ets-DNA blk,Tb PFK block,A-T KAP1 phos
CC(=O)O[C@]1(C(C)=O)CCC2C3CCC4=CC(=O)CCC4(C)C3(F)C(O)CC21C (stereo partly specified),/,-14%,/,/,/,/
O=C(CSc1ncc(S(=O)(=O)c2ccc(Cl)cc2)c(=O)[nH]1)Nc1cccc(C(F)(F)F)c1,/,-7%,/,2%,/,/
CNC(=S)N/N=C/c1ccc2c(c1)OCCO2,-3%,-6%,22%,-2%,-4%,3.5µM*
Cc1ccc(Nc2c(-c3cccnc3)nc3ccc(Cl)cn23)cc1,/,-5%,/,6%,/,/
Cc1ccc(C)n1-c1nc(=S)[nH][nH]1,7%,18µM*,-1%,5%,1%,-2%
Cc1ccc(CCNC(=O)c2ccc(CNS(=O)(=O)c3ccc(F)cc3)cc2)cc1,/,3%,/,-2%,/,/
O=c1cc(-c2ccc(O)c(O)c2)oc2ccccc12,/,-23%,/,/,/,/
COc1ccc(OC)c(NC(=O)Cn2cnc3onc(-c4ccc(Cl)cc4)c3c2=O)c1,/,-14%,/,2%,/,/
Cc1ccc(CNC(=O)CCC(=O)N2CCSc3ccccc32)cc1,/,0%,/,3%,/,/
CCCn1nc2cc(C(=O)NC3CCCc4ccccc43)ccc2c1OCC (stereo unspecified),33%,10µM*,-5%,-10%,-1%,13%
O=C(NCCc1ccncc1)c1ccc2nc(Cc3cccc(Cl)c3)oc2c1,-1%,-7%,6%,-1%,-1%,6%
COc1ccc(NC(=O)C2CCCN(C(=O)c3cnn(-c4ccccc4)c3-n3cccc3)C2)cc1 (stereo unspecified),/,-1%,/,-1%,/,/
Cc1ccc(C(C)C)c(OCC(=O)N/N=C/c2ccc(S(=O)(=O)O)o2)c1,12%,-10%,0%,-1%,1%,14µM*
CC(C)CCN(C(=O)Nc1ccc(Cl)c(Cl)c1)C1CCN(C(C)C)CC1,/,-2%,/,4%,/,/
NC(CSSCC(N)C(=O)O)C(=O)O (stereo unspecified),/,-10%,/,/,/,/
Clc1ccc(/C=N/NC2=Nc3cccc4cccc2c34)cc1,-8%,12%,?,/,2%,-5%
CCOC(=O)c1c(NC(=O)c2ccccc2N(C)S(=O)(=O)c2ccccc2)sc2c1CCCC2,37%,32µM*,?,-1%,-12%,1%
O=C(Nc1ccccc1)Nc1ncc([N+](=O)[O-])s1,-2%,-2%,-5%,?,-1%,-25%
CCOC(=O)N1CCN(C(=O)Nc2ccc3nc(C)c(C)nc3c2)CC1,171%,-25%,-6%,3%,1%,40µM*
COc1ccc(C)cc1NC(=O)C(Cc1ccccc1)NS(=O)(=O)c1ccc(Br)s1 (stereo unspecified),/,-8%,/,7%,/,/
O=C(c1nc(-c2ccc(Cl)cc2)n2c1CCCCC2)N1CCN(c2ccc(F)cc2)CC1,/,-11%,/,0%,/,/
C(=N\NC1=Nc2cccc3cccc1c23)/c1ccccc1,?,-3%,50µM*,27%,-4%,-11%
CC(C)CCn1c(=O)c2sccc2n2c(CCCC(=O)NCc3ccc(F)cc3)nnc12,/,-6%,/,-8%,/,/
O=C(Nc1ccc2c(c1)OCCO2)c1ccccc1F,0%,-4%,15%,-4%,-10%,17%
Cc1cccc(NC(=O)CNC(=O)c2cccc(-n3cccc3)c2)c1C,/,?,2%,5%,21µM*,12%
SMILES,ASM inhibitor,KAT2A inh,p53 reactivator,ERG Ets-DNA blk,Tb PFK block,A-T KAP1 phos
O=C(CN1C(=O)c2cccc3cccc1c23)NCc1ccc2c(c1)OCO2,29%,-9%,-7%,6%,1%,1%
CCOc1ccccc1C1CC(=O)Nc2c1c(=O)n(C)c1ncnn21 (stereo unspecified),/,1%,/,?,/,/
Cc1cccc(C)c1OCC(=O)N/N=C/c1ccc2c(c1)OCO2,-4%,13µM*,-3%,10%,3%,-3%
COC(=O)C1=CN(C(C)c2ccccc2)C=C(C(=O)OC)C1c1cc(OC)c(OC)c(OC)c1 (stereo unspecified),i,-34%,-6%,-8%,0%,7.1µM*
CCCCn1nc2cc(C(=O)NC3CCc4ccccc43)ccc2c1OCC (stereo unspecified),56%,?,-14%,-5%,-6%,0%
COc1ncc2nc(-c3cccs3)c(=O)n(-c3ccccc3)c2n1,/,40µM*,/,/,/,/
N[C@@H](CSS(=O)(=O)O)C(=O)O,/,35µM*!,/,/,/,/
Cn1cc(C(=O)N/N=C/c2ccc3c(c2)OCO3)c2ccccc21,-2%,-8%,2%,-1%,-3%,22µM*
C=CCOc1ccc(C(c2c(C(=O)O)[nH]c3ccccc23)c2c(C(=O)O)[nH]c3ccccc23)cc1,?,?,1%,35µM*,-18%,1%
C[C@]12CC[C@@H]3c4ccc(OC(=O)c5ccccc5)cc4CC[C@H]3[C@@H]1CC[C@@H]2O,-22%,-8%,14%,-3%,1%,18µM*
CCOc1cccc(Nc2nn(-c3ccc(OC(F)(F)F)cc3)nc2C(C)=O)c1,/,1%,/,0%,/,/
CNC(=O)c1[nH]cnc1C(=O)N[C@@H](C)C(=O)OCc1ccccc1,4%,-29%,7%,-12%,?,45µM*
COCc1cc(C)nc2sc3c(c12)NC(c1ccc(O)cc1)N(c1ccc(OC)cc1)C3=O (stereo unspecified),/,-14%,/,-4%,/,/
Cc1ccc(N2CSC3=C(C#N)C(c4cccs4)CC(=O)N3C2)cc1 (stereo unspecified),1%,?,?,11%,-17%,-1%
CCN1CCN(Cc2ccc(NC(=O)c3ccc(C)c(NC(=O)c4csc(-c5ccncc5)n4)c3)cc2C(F)(F)F)CC1,2%,-18%,-1%,13%,2%,40µM*
